In PubChem BioAssay AID624126 (The Scripps Research Institute Molecular Screening Center, 2012):
In all, about 360,000 compounds went through this assay and about 1,400 (0.39%) were called active.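 The calls were made as follows: active = activation above its plate's cutoff, the mean activation of sample wells plus 3 SD; inactive = the rest.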 The sample as a whole holds a higher share of actives than the screen did.

The molecules below were run against Muscarinic acetylcholine receptor M4 (Homo sapiens) (UniProt P08173) (assay: CHRM4 PAMs potentiating acetylcholine calcium signal – CHO-K1 cells, Fluo-8 calcium fluorescence, primary screen (AID 624126)). Details: CHO-K1 hM4/Gqi5, Fluo-8 calcium fluorescence, ACh EC20; at 3 µM; active compounds read high; 0% = ACh EC20, 100% = maximal ACh.
Muscarinic acetylcholine receptor M4 (Homo sapiens), sequence (P08173 whole entry, looked up): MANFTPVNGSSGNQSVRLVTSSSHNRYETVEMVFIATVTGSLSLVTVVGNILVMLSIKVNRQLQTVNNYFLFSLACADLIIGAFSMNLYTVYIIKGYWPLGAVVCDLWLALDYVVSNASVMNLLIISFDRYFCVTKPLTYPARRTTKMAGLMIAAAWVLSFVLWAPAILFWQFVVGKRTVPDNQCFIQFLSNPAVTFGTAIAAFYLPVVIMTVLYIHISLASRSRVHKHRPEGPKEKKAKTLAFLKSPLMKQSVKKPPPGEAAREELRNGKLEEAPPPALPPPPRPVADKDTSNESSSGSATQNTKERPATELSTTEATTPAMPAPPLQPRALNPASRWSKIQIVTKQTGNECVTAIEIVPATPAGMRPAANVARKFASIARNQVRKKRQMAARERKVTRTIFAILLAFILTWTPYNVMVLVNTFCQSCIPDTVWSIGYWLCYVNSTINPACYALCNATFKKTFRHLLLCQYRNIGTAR

Compound | activation
O=C(CNC(=O)C12CC3CC(CC(C3)C1)C2)OCC(=O)N1CCCCC1 | -2.08% (inactive)
O=C(Nc1c(Cl)cccc1Cl)C1CCC1 | 11.8% (inactive)
CCCCN1C(=O)C(CC(=O)NCc2cccs2)CC(C(=O)N2CCCCCC2)=C1C (centres undefined) | 0.62% (inactive)
COc1ccccc1Nc1ncc(C(C)=O)c(C)n1 | 2.09% (inactive)
Cc1ccc(S(=O)(=O)N2CCN(C(=O)COC(=O)c3c(C)cc(C)cc3C)CC2)c(C)c1 | -3.37% (inactive)
Cc1cc(C)c(OCCN2CC(C)OC(C)C2)c(Br)c1 (centres undefined) | 20.4% (active)
O=C(Nc1ccc(F)cc1)C1CCCN(S(=O)(=O)c2ccc(-n3cnnn3)cc2)C1 (centres undefined) | 8% (inactive)
Cc1c(C(=O)NNC(=O)c2ccncc2)oc2ccccc12 | 5.49% (inactive)
COC(=O)c1scc(S(=O)(=O)C(C)(C)C)c1-n1cccc1 | -11.5% (inactive)
COc1ccc(CN2C(=O)C(CC(=O)NC3CCCCC3)CC(C(=O)N3CCOCC3)=C2C)cc1 (centres undefined) | 0.19% (inactive)
CCOCCCn1c(SCC(=O)Nc2cc(OC)ccc2OC)nc2ccccc2c1=O | -0.05% (inactive)
O=C(NCc1ccncc1)NC12CC3CC(CC(C3)C1)C2 | 21.2% (active)
Cc1c(C=O)c2ccccn2c1C(=O)c1ccncc1 | 30.8% (active)
Cc1nc2sc(C(c3ccco3)N3CCC4(CC3)OCCO4)c(O)n2n1 (centres undefined) | 5.78% (inactive)
CC(=O)c1ccc(S(=O)(=O)NCCC(=O)N2CCN(c3ccccn3)CC2)cc1 | 2.49% (inactive)
CCC(=O)c1cc(F)ccc1OCC(=O)Nc1ccc2c(c1)OCCO2 | -4.48% (inactive)
COc1ccc(/C=C/C(=O)N2CCCC2)cc1OC | 31.3% (active)
CN(CC(=O)NCCc1ccc(S(N)(=O)=O)cc1)CC(=O)Nc1ccc(F)c(F)c1F | 0.07% (inactive)
C/C(=N\NC(=O)c1cccc([N+](=O)[O-])c1)c1cccnc1 | 1.53% (inactive)
CCOc1cc(C)c(Cl)cc1S(=O)(=O)n1nnc2ccccc21 | 6.7% (inactive)
Cn1nnc(NC(=S)NC(=O)c2ccccc2)n1 | 22.4% (inactive)
COc1ccc(-n2c(C)cc(C(=O)CN3C(=O)NC4(CCc5ccccc54)C3=O)c2C)cc1 (centres undefined) | -7.44% (inactive)
CCc1ccccc1OCC(=O)Nc1nnc(C2CC2)s1 | 2.68% (inactive)
Cc1ccc(N(C(=O)c2ccc(CN3CCOCC3)o2)C(C(=O)NCCC(C)C)c2cccs2)c(C)c1 (centres undefined) | 9.68% (inactive)
